RGS16-Gao HTS: modulators of RGS16 binding to Galphao, primary screen, biochemical, human proteins, multiplexed bead flow cytometry; bead-based flow cytometry RGS16-Galphao binding, fluorescence; actives lie on both sides; binding response (% of control), % at 10 µM; Regulator of G-protein signaling 16 (Homo sapiens) + Guanine nucleotide-binding protein …; 220,000 tested, 0.38% active;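 note: Galphao activated by GDP with aluminum fluoride before binding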
RGS7-Gao: RGS7-Galphao binding modulators, primary screen, biochemical, multiplexed bead flow cytometry | Guanine nucleotide-binding protein G(o) subunit alpha (Homo sapiens), P09471 | AID 1439, 2008 | 220,000 tested, 0.35% active | binding response (% of control), % at 10 µM | actives lie on both sides; in the data active = binding response below about 49% or above about 150%; inconclusive = no clear call, values can overlap the other calls; inactive = in between;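 note: fluorescent Galphao held in activated GDP-AlF4 state binding bead-coupled RGS7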
Target sequence (P09471 whole entry, looked up): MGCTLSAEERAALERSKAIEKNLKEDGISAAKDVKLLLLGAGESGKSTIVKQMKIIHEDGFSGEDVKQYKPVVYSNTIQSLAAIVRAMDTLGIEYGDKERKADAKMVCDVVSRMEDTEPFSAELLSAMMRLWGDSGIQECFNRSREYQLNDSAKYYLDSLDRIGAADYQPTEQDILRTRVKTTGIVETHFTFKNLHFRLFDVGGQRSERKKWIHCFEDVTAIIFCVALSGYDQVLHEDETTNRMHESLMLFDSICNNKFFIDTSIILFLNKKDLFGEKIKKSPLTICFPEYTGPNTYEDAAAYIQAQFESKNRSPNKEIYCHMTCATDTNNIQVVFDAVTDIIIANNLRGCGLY
RGS4-Gao reg: modulators of RGS4 binding to Galphao, primary screen, biochemical, multiplexed bead flow cytometry | Guanine nucleotide-binding protein G(o) subunit alpha (Homo sapiens), P09471 | 220,000 tested, 0.33% active | actives lie on both sides | AID 1415, 2008 | binding response (% of control), % at 10 µM; in the data active = binding response below about 49% or above about 150%; inactive = in between;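 note: fluorescent Galphao activated with aluminum fluoride binding bead-coupled RGS4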
Avidin fluor: green autofluorescence of compounds with avidin beads – biophysical, 488/530 nm, flow cytometry, artefact control, profiling panel | compound fluorescence 488/530 nm; hits give high values | fluorescence (KMESF) at 10 µM | 220,000 tested, 0.38% active; in the data active = fluorescence above about 47
RGS8-Gao reg: RGS8-Galphao binding modulators, primary screen, biochemical, multiplexed bead flow cytometry; AID 1423, 2008; response (percent of control binding), % at 10 µM; 220,000 tested, 0.34% active; Guanine nucleotide-binding protein G(o) subunit alpha (Homo sapiens), P09471; actives lie on both sides; in the data active = response below about 60% or above about 140%; inactive = in between;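 note: Galphao activated as the GDP aluminium fluoride complex binding bead-coupled RGS8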
GSH bead fluor: compound fluorescence on glutathione beads, profiling panel, artefact control, biophysical, 488/530 nm, flow cytometry. 190,000 tested, 0.25% active. AID 1776, 2009. GSH beads flow cytometry, compound fluorescence 488/530 nm; hits give high values. fluorescence (KMESF) at 10 µM; in the data active = fluorescence above about 89;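 note: glutathione beads carrying GST-tagged Bcl family fusion proteins plus one bare bead set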
RGS-Gao: modulators of RGS–Galpha-o binding, primary screen, biochemical, multiplexed beads, flow cytometry, RGS4/7/8/16/19; multiplexed bead flow cytometry; shares compounds with RGS16-Gao HTS; 1,600 tested, 99% active; RGS4–Galpha-o binding response, % at 10 µM;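 note: fluorescently labeled Galpha-o bound to GDP with aluminium fluoride binding biotinylated RGS beads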
Target sequence (P09471 whole entry, looked up): as above
Target sequence (P49798 whole entry, looked up): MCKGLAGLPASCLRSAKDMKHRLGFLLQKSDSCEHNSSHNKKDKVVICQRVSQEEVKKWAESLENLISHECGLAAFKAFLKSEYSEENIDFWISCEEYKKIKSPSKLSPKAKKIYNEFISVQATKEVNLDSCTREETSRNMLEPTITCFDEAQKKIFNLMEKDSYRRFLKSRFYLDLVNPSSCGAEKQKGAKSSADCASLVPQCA
Avidin counter: disruption of biotin probe capture by avidin, counter-screen for RGS protein interaction modulators, biochemical, flow cytometry, bead-based; shares compounds with RGS16-Gao HTS; streptavidin beads, fluorescein-biotin binding; inhibition, % at 10 µM; 1,700 tested, under 10 active; AID 1783, 2009;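 active = inhibition above 50%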;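 note: median green fluorescence of gated singlet beads compared with DMSO control wells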
RGS8-Gao confirm: RGS8-Galphao binding modulators, confirmation, biochemical, multiplexed bead flow cytometry, single concentration; bead-based flow cytometry RGS8-Galphao binding, fluorescence; actives lie on both sides; shares compounds with RGS16-Gao HTS; AID 1836, 2009; 1,700 tested, 3% active; binding response (% of control), % at 10 µM; in the data active = binding response below about 72% or above about 130%; inactive = in between;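 note: Galphao activated as GDP AlF4 complex before binding bead RGS8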
RGS7-Gao single: RGS7-Galphao binding modulators, confirmation, biochemical, multiplexed bead flow cytometry, single concentration | 1,700 tested, 7.8% active | AID 1837, 2009 | bead-based flow cytometry RGS7-Galphao binding; actives lie on both sides | response (percent of control binding), % at 10 µM | shares compounds with RGS16-Gao HTS; in the data active = response below about 75% or above about 130%; inactive = in between;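 note: fluorescent Galphao activated with GDP and aluminum fluoride binding bead-coupled RGS7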
RGS16-Gao conf: modulators of RGS16-Galphao protein binding, confirmation, biochemical, single concentration, multiplexed bead flow cytometry; 1,700 tested, 4% active; bead-based flow cytometry; actives lie on both sides; shares compounds with RGS16-Gao HTS; response (% of control binding), % at 10 µM; in the data active = response below about 74% or above about 130%; inactive = in between;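 note: Galphao activated as the GDP aluminium fluoride complex binding bead-coupled RGS16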
RGS4-Gao single: modulators of RGS4-Galphao protein binding, confirmation, biochemical, single concentration, multiplexed bead flow cytometry; AID 1840, 2009; 1,700 tested, 4% active; actives lie on both sides; binding response (% of control), % at 10 µM; shares compounds with RGS16-Gao HTS; in the data active = binding response below about 74% or above about 130%; inactive = in between
RGS19-Gao single: regulators of RGS19-Galphao binding, confirmation, biochemical, single point, multiplexed bead flow cytometry | shares compounds with RGS16-Gao HTS | bead-based flow cytometry RGS19-Galphao binding; actives lie on both sides | response (percent of control binding), % at 10 µM | 1,700 tested, 5% active; in the data active = response below about 50% or above about 160%; inactive = in between
Each line names hits and unclear results; the compound was inactive in the other large screens (follow-up assays come after a bar, where shown); [ ] = remark or other dose. In the library only some 1.2% were active in any assay of this set; here they are far more common. Unless noted, the rule behind the calls is not given here.

CC(C)CCNC(=O)NC(=O)COC(=O)c1cc(S(=O)(=O)N2CCOCC2)ccc1N1CCCCC1	RGS16-Gao HTS 16, RGS7-Gao 13, RGS4-Gao reg 25, RGS8-Gao reg 12 | Avidin counter inactive | RGS8-Gao confirm inactive | RGS7-Gao single inactive | RGS16-Gao conf inactive | RGS4-Gao single inactive | RGS19-Gao single inactive
O=[N+]([O-])c1ccc2c(c1)N([O-])C1(CCCCC1)[N+]2=O	RGS7-Gao inconclusive, RGS8-Gao reg 35 (no result: GSH bead fluor) | RGS-Gao 91
Cc1ccc(NCc2nnc(SCC(=O)O)n2Cc2ccccc2)cc1Cl	none
CC(C)c1ccc(N(CC(=O)NN=C2CCN(C)CC2)S(=O)(=O)c2ccccc2)cc1	none
CC/C(=N/O)c1cnnc(SC)n1	RGS16-Gao HTS 16.0 | RGS-Gao 94.5 | Avidin counter inactive | RGS8-Gao confirm inactive | RGS7-Gao single inactive | RGS16-Gao conf inactive | RGS4-Gao single inactive | RGS19-Gao single inactive
COc1cc(OC)cc(C(=O)N2CCN(Cc3ccccc3[N+](=O)[O-])CC2)c1	none
COc1ccc(C(C)(C)C)cc1S(=O)(=O)n1ccnc1C	none
NNc1ncnc2scc(-c3ccc(Cl)cc3)c12	RGS8-Gao reg 148.7[activator] | RGS-Gao 137.9 | Avidin counter inactive | RGS8-Gao confirm inactive | RGS7-Gao single inactive | RGS16-Gao conf inactive | RGS4-Gao single inactive | RGS19-Gao single inactive
CCN(CC)C(=O)CSc1nc(O)cc(=O)n1CC	RGS7-Gao 166.5[activator], Avidin fluor 156 | RGS-Gao 125.6
COC(=O)CN1C2=NCCCN2c2ccccc21	none
O=c1c(-c2ccccc2)c1-c1ccccc1	none
CN(C)S(=O)(=O)c1cc(NC2CC(=O)N(c3ccc(F)cc3)C2=O)ccc1Cl (configuration not stated)	none
Cc1cc(C(=O)COC(=O)c2ccc(CO)cc2)c(C)n1CC1COc2ccccc2O1 (configuration not stated)	none
Cc1ccc(NC(=O)CN(C)S(=O)(=O)c2cccc3cccnc23)cc1	none
CC(C)CC(NC(=O)c1ccc(Cl)cc1)C(=O)OCc1cc([N+](=O)[O-])cc2c1OCOC2 (configuration not stated)	none
CCN1CCCC1CNCc1cccc(OC)c1OCc1ccc(F)cc1 (configuration not stated)	RGS16-Gao HTS 20 | RGS-Gao 91 | Avidin counter inactive | RGS8-Gao confirm inactive | RGS7-Gao single inactive | RGS16-Gao conf inactive | RGS4-Gao single inactive | RGS19-Gao single inactive
Cc1nn(CCC(=O)O)c(C)c1C	RGS7-Gao 165.3[activator], Avidin fluor 79 | RGS-Gao 102.9 | Avidin counter inactive | RGS8-Gao confirm inactive | RGS7-Gao single inactive | RGS16-Gao conf inactive | RGS4-Gao single inactive | RGS19-Gao single inactive
Cc1ccccc1-c1ccc(=O)n(CC(=O)Nc2ccc(N3CCOCC3)cc2)n1	none (no result: RGS16-Gao HTS, RGS7-Gao, RGS4-Gao reg, Avidin fluor, RGS8-Gao reg) | Avidin counter inactive | RGS8-Gao confirm inactive | RGS7-Gao single inactive | RGS16-Gao conf inactive | RGS4-Gao single inactive | RGS19-Gao single inactive
CCN(CC)C(=O)COc1ccc(/C=C(\C#N)S(=O)(=O)c2ccccc2)cc1OC	none
CCOC(=O)c1ccc(NCn2c(=O)oc3ccccc32)cc1	RGS16-Gao HTS -14 | RGS-Gao 97 | Avidin counter inactive | RGS8-Gao confirm inactive | RGS7-Gao single inactive | RGS16-Gao conf inactive | RGS4-Gao single inactive | RGS19-Gao single inactive
Cc1cccc(NC(=O)CSc2nnc(Cc3ccccc3)o2)c1	none
CC(=O)O/N=C/c1c(C)c(C=O)n2ccccc12	RGS7-Gao inconclusive
O=C(N1CCN(Cc2ccccc2)CC1)C12CC3CC(CC(C3)C1)C2	none (no result: RGS16-Gao HTS, RGS7-Gao, RGS4-Gao reg, Avidin fluor, RGS8-Gao reg) | Avidin counter inactive | RGS8-Gao confirm inactive | RGS7-Gao single inactive | RGS16-Gao conf inactive | RGS4-Gao single inactive | RGS19-Gao single inactive
Cc1ccccc1/C=N/n1c(-c2cc(-c3ccccc3)n[nH]2)n[nH]c1=S	RGS7-Gao inconclusive, RGS4-Gao reg 37, RGS8-Gao reg 41 (no result: GSH bead fluor) | Avidin counter inactive | RGS8-Gao confirm inactive | RGS7-Gao single inactive | RGS16-Gao conf inactive | RGS4-Gao single inactive | RGS19-Gao single inactive
COC(=O)c1ccccc1NS(=O)(=O)c1ccc(NC(C)=O)cc1	RGS7-Gao 151[activator] | RGS-Gao 128 | Avidin counter inactive | RGS8-Gao confirm inactive | RGS7-Gao single inactive | RGS16-Gao conf inactive | RGS4-Gao single inactive | RGS19-Gao single inactive

Screening data from PubChem.
